In PubChem BioAssay AID504834 (National Center for Advancing Translational Sciences (NCATS), 2011):
The campaign covered roughly 320,000 compounds. About 22,000 (6.9%) were called active. Inconclusive results (about 27%) are left out. Calls come from the whole dose curve; as a rule, active = well fitted inhibition curve with a large enough effect; inconclusive = small, poorly fitted or top-dose-only effect, or another doubt; inactive = no such curve, though single readings can be large or run the other way. The full list was thinned out, with actives kept by preference.

assay: Primary qHTS for delayed death inhibitors of the malarial parasite plastid, 96 hour incubation; conditions: P. falciparum luciferase reporter growth; series mostly up to 28.7 µM; activity change, negative = inhibition: at the top concentration
Summary of the method: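 Parasite growth measured via integrated firefly luciferase reporter in P. falciparum. Infected erythrocytes at 2% hematocrit, 0.05% parasitemia final were treated 96 hours at 37 C under 5% CO2, and luminescence was read.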
% is set by controls: 0 for no effect and ±100 for the full control effect; potency is the fitted concentration of half-maximal effect.

SMILES	Potency	activity change, negative = inhibition
CCOC(=O)C1(C(F)(F)F)N=C(N(C)C)OC(N(C)C)=N1	4.15 µM (active)	–
O=C(O)CC(c1ccccc1F)N1Cc2ccccc2C1=O (stereo not given)	–	18.9% (inactive)
Cn1nc(-c2ccccc2)c2cc([N+](=O)[O-])ccc21	9.28 µM (active)	–
COc1ccc(S(=O)(=O)NCC(c2ccc(C)cc2)N2CCN(C)CC2)cc1OC (stereo not given)	–	-10.3% (inactive)
CCCCc1nc(NCc2ccccc2)c(C#N)c2c1CCCC2	5.22 µM (active)	–
Cc1cccc(N2CCN(c3ccc(C(N)=O)cc3[N+](=O)[O-])CC2)c1C	–	23.7% (inactive)
O=C(Nc1ccccc1C(=O)N1CCCCCC1)c1ccccc1Cl	–	21.4% (inactive)
O=C(CSCC(=O)Nc1cccc([N+](=O)[O-])c1)Nc1ccccc1	–	-2.07% (inactive)
CCCN1C2CCCC1CC(NC(=O)c1cccc(OC)c1)C2 (stereo not given)	–	1.92% (inactive)
Cc1cc(NC(=O)CSCc2nc(-c3cccc(Cl)c3)oc2C)no1	11.7 µM (active)	–
COc1cc(-c2n[nH]c(=S)n2Cc2ccccc2)cc(OC)c1OC	–	-5.2% (inactive)
O=C(N/N=C\C1CC=CCC1)c1ccc(Br)o1 (stereo not given)	–	2.65% (inactive)
COc1ccccc1CN(C)C(=O)c1cc2ccccc2o1	inactive	–
Cc1ccc(S(=O)(=O)N2CCC(C(=O)N[C@@H](C)C(=O)NCc3ccco3)CC2)cc1	–	-18.9% (inactive)
CSC1=NCCN1C(=O)Cc1cccc2ccccc12	–	0.0301% (inactive)
CC(C)(C)c1csc(NC2=NS(=O)(=O)c3ccccc32)n1	–	0% (inactive)
COc1ccc(S(=O)(=O)N2CCOCC2)cc1NC(=O)Cc1coc2cc(C)ccc12	–	-11.9% (inactive)
CC1CCN(C(=O)c2cc3nc(C4CC4)cc(C(F)(F)F)n3n2)CC1	–	9.96% (inactive)
O=C1CN(C(=O)COC(=O)c2cnc(Cl)c(Cl)c2)c2ccccc2N1	–	-23.4% (inactive)
Cc1ccc(C(CC(=O)O)NC(=O)c2ccc(S(=O)(=O)N3CCCC3)cc2)cc1 (stereo not given)	–	22.2% (inactive)
CN1CCN(c2ccccc2NC(=O)COc2ccc(C3CCCCC3)cc2)CC1	–	32.9% (inactive)
COc1ccc(C(=O)C2CCCN(Cc3ccc4nonc4c3)C2)c(C)c1 (stereo not given)	–	3.69% (inactive)
O=C(O)c1[nH]c2ccccc2c1C(c1cccc(O)c1)c1c(C(=O)O)[nH]c2ccccc12	–	31.7% (inactive)
COP1(=O)C[C@@H](O)[C@@H](O)[C@@H](COCc2ccccc2)O1 (stereo not given in full)	–	30.8% (inactive)
COC(=O)[C@H](CC(C)C)NC(=O)N1CCCCC1C (stereo not given in full)	–	-9.64% (inactive)

SMILES	Potency	activity change, negative = inhibition
O=C(Cn1cc(C(=O)c2cccs2)c2ccccc21)NCc1cccs1	–	200% (inactive)
CC(OC(=O)Cc1ccc(F)cc1)C(=O)N1CCc2ccccc21 (stereo not given)	–	33.6% (inactive)
CC1CCCN(C(C(=O)Nc2ccc(C(C)C)cc2)c2ccc3c(c2)OCO3)C1 (stereo not given)	–	-56.8% (inactive)
CN(C)N(C)C(=O)C(O)(c1ccccc1)c1ccccc1	–	-3.89% (inactive)
O=C(O)C1=NN(c2c(F)c(F)cc(F)c2F)C(=O)CC1	–	20.6% (inactive)
O=C(Nc1cccc(Cl)c1)C1CCCN(c2cnccn2)C1 (stereo not given)	–	28.4% (inactive)
Cc1nn(Cc2ccccc2Cl)c(Cl)c1C(=O)OC(C(=O)NC(N)=O)C(C)C (stereo not given)	13.1 µM (active)	–
COc1ccccc1CCNC(=O)c1c(C)nn(CC(C)C)c1Cl	–	2.72% (inactive)
O=C(NCc1ccc2c(c1)OCO2)C(=O)NCC1OCCN1S(=O)(=O)c1ccc(F)cc1 (stereo not given)	–	-14.7% (inactive)
O=c1cc(CSc2ccccn2)nc(N2CCN(c3ccccc3)CC2)[nH]1	–	-8.4% [at 5.75 µM] (inactive)
CC(Cc1cccs1)NC(=O)c1cccc(Cl)c1 (stereo not given)	–	43.8% (inactive)
CCOC(=O)c1c(NC(=S)NC(=O)/C=C/c2cccs2)sc(C)c1C	–	0% (inactive)
COCCCNC(=O)Cc1ccc(-n2c(C)nc3cccnc32)cc1	–	58.7% (inactive)
COCCN1CCn2c(nc3cc(NS(C)(=O)=O)ccc32)C1	–	46.5% (inactive)
O=C(CN1CCN(c2ccccn2)CC1)NC1CCCCC1	–	0% (inactive)
CC1CCN(C(=O)c2ccccc2NC(=O)Cc2ccccc2)CC1	–	7.37% (inactive)
CC(CN1CCOCC1)c1ccccc1 (stereo not given)	–	25.6% (inactive)
COc1ccc2[nH]c(=O)c(CN(CC3CCCO3)C(=O)Nc3ccccc3)cc2c1 (stereo not given)	–	24.2% (inactive)
Cc1ccc(OCCCCN2CCCCC2)c(Br)c1	–	-19.8% (inactive)
Cc1ccc(C(=O)Nc2nc(N)n(-c3ccccc3)n2)cc1	–	40.9% (inactive)
O=C(N1CCOCC1)N(Cc1ccccc1)c1ccccn1	–	2.7% (inactive)
CC(=O)O[C@H]1c2ccccc2-c2ccccc2[C@@H]1OC(C)=O	–	-23.2% (inactive)
Oc1ccc(/C=N/Nc2nc(-c3ccccc3F)nc3ccccc23)c(O)c1	11.7 µM (active)	–
O=C(CS(=O)(=O)Cc1ccccc1)NCC1CCCO1 (stereo not given)	2.94 µM (active)	–
Cc1c(NC(=O)Nc2cccc([N+](=O)[O-])c2)c(=O)n(-c2ccccc2)n1C	3.7 µM (active)	–

SMILES	Potency	activity change, negative = inhibition
COc1ccc(C(=O)NC2CCN(C(=S)NCCc3ccccc3)CC2)cc1	–	29% (inactive)
Nc1ccc(Nc2ccccc2)cc1	9.28 µM (active)	–
CC1CC(C)CN(CCCNC(=O)Cn2ncc3c([nH]c4ccccc43)c2=O)C1 (stereo not given)	–	13.4% (inactive)
Cc1cccc(C(=O)NNC(=O)CSc2nnc(C(C)C)n2C)c1	–	19% (inactive)
N#Cc1ccccc1NC(=O)c1ccc2c(c1)OCO2	–	26.6% (inactive)
COc1ccc(CCn2c(-c3ccco3)nc3nc4ccccc4nc32)cc1OC	–	-6.63% (inactive)
Cc1ccc(S(=O)(=O)NCC(=O)N2CCOCCOCCOCCOCC2)cc1	–	12.9% (inactive)
CCOC(=O)c1cnc(SC)nc1Sc1ccc(Cl)cc1Cl	9.28 µM (active)	–
Nc1nc(NCC(=O)O)nc(N2CCCCCC2)c1[N+](=O)[O-]	–	20.6% (inactive)
Cc1noc(C)c1C(=O)NCC1COc2ccccc2O1 (stereo not given)	–	12.1% (inactive)
O=C(NCCCN1CCCCCC1)c1ccc(N2CCCC2=O)cc1	2.33 µM (active)	–
CN(C)C(CNC(=O)c1cccc(S(=O)(=O)Nc2ccc(Br)cc2)c1)c1ccco1 (stereo not given)	–	2.97% (inactive)
O=C(OCC(=O)N1CCCC1=O)c1cc(S(=O)(=O)N2CCOCC2)ccc1Cl	–	16.7% (inactive)
CN(NC(=O)c1ccccc1)c1nc2ccccc2nc1C(F)(F)F	–	31.1% (inactive)
Cc1cc(-c2csc(N)n2)c(C)n1Cc1ccccc1	–	-16.6% (inactive)
Cc1ccc(C(=O)NC2CCN(C(=O)Nc3ccc(F)cc3)CC2)cc1	–	35.4% (inactive)
Cc1csc(=O)n1CC(=O)OCC(=O)N(CC(C)C)c1c(N)n(Cc2ccccc2)c(=O)[nH]c1=O	–	22.2% (inactive)
COc1ccc(C(=O)OCC(=O)c2ccc(Cl)s2)c(OC)c1OC	–	-21.3% (inactive)
COc1cc(OC)c(NC(=O)C2CCCN2C(=O)OCc2ccccc2)cc1Cl (stereo not given)	–	-25.4% (inactive)
O=C(CNC(=O)c1ccc(Br)o1)NCC1CCCO1 (stereo not given)	–	9.93% (inactive)
CN(CC1CCCO1)S(=O)(=O)c1ccc(C(=O)Nc2ccc(F)cc2)cc1 (stereo not given)	–	-8.74% (inactive)
COc1ccc(/C=C2\SC(=S)N(CCC(=O)Nc3cccc(C(=O)O)c3)C2=O)cc1OC	–	-1.21% (inactive)
Cc1c(Cl)c([N+](=O)[O-])nn1CCCC(=O)Nc1cc(Cl)ccc1Cl	–	-31.1% (inactive)
CCS(=O)(=O)C1=NSC2=NC(=O)/C(=C\c3ccc(OS(=O)(=O)c4ccccc4)cc3)C(=N)N21	–	-0.896% (inactive)
COc1ccccc1OCCCC(=O)Nc1ccc2c(c1)OCCO2	–	-38.1% (inactive)

SMILES	Potency	activity change, negative = inhibition
COc1ccc(C(C(=O)NC(C)(C)C)N(Cc2ccc(F)cc2)C(=O)CCC(=O)Nc2cc(C)on2)cc1 (stereo not given)	–	10.8% (inactive)
CCCC(=O)Nc1ccc2c(c1)nc(CCNC(=O)c1ccco1)n2C	–	0% (inactive)
CCc1nnc(NC(=O)c2c(O)c3c([nH]c2=O)CCCC3)s1	–	60.9% (inactive)
O=C(Nc1cccc(-c2nc3ccccc3[nH]2)c1)c1ccc(C(=O)Nc2cccc(-c3nc4ccccc4[nH]3)c2)cc1	0.37 µM (active)	–
CCOc1ccccc1NS(=O)(=O)c1cc2c3c(c1)C(C)C(=O)N3CCC2 (stereo not given)	–	35.1% (inactive)
O=C(NCc1ccco1)C1CCCN(S(=O)(=O)c2cccc3nonc23)C1 (stereo not given)	–	22% (inactive)
CCN1c2nc3c(C)cccn3c(=O)c2CC2(C(=O)N(C)C(=O)N(C)C2=O)C1C (stereo not given)	3.29 µM (active)	–
O=C(NCc1cccc(C(F)(F)F)c1)c1cccc(S(=O)(=O)N2CCN(Cc3ccccc3)CC2)c1	–	-17.2% (inactive)
COC(=O)CCC(=O)N1CCCC(CO)(Cc2ccccc2)C1 (stereo not given)	0.37 µM (active)	–
CCOc1ccc(N(CC(=O)NCCOc2ccccc2OC)S(=O)(=O)c2ccccc2)cc1	–	0.187% (inactive)
Cc1c2cnn(-c3ccccc3)c(=O)c2c(C)n1CCCC(=O)N1CCN(C)CC1	13.1 µM (active)	–
COc1cc(OC)nc(S(C)(=O)=O)n1	11.7 µM (active)	–
Cc1ccc(CNC(=O)[C@@H](NC(=O)Cc2ccccc2)C(C)C)cc1	–	37.8% (inactive)
CN(c1ccccc1)S(=O)(=O)c1ccc(C(=O)NCCc2ccccc2)cc1	–	4.97% (inactive)
Cc1nc2sccn2c(=O)c1S(=O)(=O)NCCc1ccccc1	–	0% (inactive)
CCN1CCN(CC(=O)Nc2sc3c(c2C#N)CCC3)CC1	–	8.13% (inactive)
CCOC(=O)C1CCN(Cc2nnc(-c3cccc(Br)c3)o2)CC1	–	-17.5% (inactive)
COc1ccc(NC(=O)COC(=O)c2n[nH]c3ccccc23)c(OC)c1	–	11.9% (inactive)
COc1ccc(N2C(=O)CCC(C(=O)N(C)C3CCCCC3)C2c2ccc(OC)c(OC)c2)cc1 (stereo not given)	–	-2.32% (inactive)
Cc1cc(C)cc(N(CC(=O)N2CC=C(c3ccccc3)CC2)S(=O)(=O)c2c(C)noc2C)c1	6.57 µM (active)	–
O=C(Nc1ccc(S(=O)(=O)Nc2nccs2)cc1)c1cccc(S(=O)(=O)N2CCOCC2)c1	11.7 µM (active)	–
O=C1[C@H]2[C@@H](c3ccc(F)cc3)N3C(=O)N(c4ccc(C(F)(F)F)cc4)C(=O)[C@@]3(Cc3ccccc3)[C@H]2C(=O)N1C1CCCCC1	5.22 µM (active)	–
COc1ccccc1CN1CCN(C(c2ccccc2)c2ccccc2)CC1	8.28 µM (active)	–
O=C(CSC1=Nc2ccccc2C2=NC(c3ccccc3)C(=O)N12)NCC1CCCO1 (stereo not given)	7.38 µM (active)	–
COc1ccccc1C(=O)N1C(CC(=O)Nc2ccccc2C)C(=O)NC2CCCCC21 (stereo not given)	–	2.48% (inactive)
